HPGD block: inhibitors of human 15-hydroxyprostaglandin dehydrogenase (HPGD) | P15428 | purified HPGD, NADH fluorescence kinetic, PGE2 substrate | Potency, µM, hits mostly inhibitors | actives 4.3% (n = 150,000) | AID 894; active means well fitted inhibition curve with a large enough effect, not every such curve was filed as active; inconclusive means small, poorly fitted or top-dose-only effect, or another doubt; inactive means no such curve, though single readings can be large or run the other way
Target sequence (P15428 whole entry, looked up): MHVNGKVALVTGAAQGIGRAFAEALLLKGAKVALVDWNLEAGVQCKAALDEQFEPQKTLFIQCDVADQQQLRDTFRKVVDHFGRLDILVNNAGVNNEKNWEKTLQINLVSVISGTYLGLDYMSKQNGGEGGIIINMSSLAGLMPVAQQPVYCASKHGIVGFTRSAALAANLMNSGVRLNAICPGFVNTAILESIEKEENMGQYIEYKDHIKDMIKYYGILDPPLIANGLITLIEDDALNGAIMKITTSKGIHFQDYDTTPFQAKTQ
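NADH formation kinetics: reaction with 30 uM PGE2 and 1 mM NAD+ (final), 20 nM enzyme, Tris-HCl pH 8 with Tween 20, after 15 min compound preincubation at room temperature. Fluorescence change, last versus first of five reads.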
ALDH1A1 block: ALDH1A1 (human) enzyme inhibition; P00352; actives 7.3% (n = 220,000); Purified ALDH1A1, NADH fluorescence, propionaldehyde substrate; Potency, µM (doses to about 75.3 µM), usual class: inhibitors; AID 1030; active means well fitted inhibition curve with a large enough effect, not every such curve was filed as active; inconclusive means small, poorly fitted or top-dose-only effect, or another doubt; inactive means no such curve, though single readings can be large or run the other way
HttQ103 aggreg: reduces HttQ103-GFP aggregates in PC12 cells | PC12 HttQ103-GFP aggregates, Acumen cytometry, 40 h | Potency, µM (top dose mostly 46.1 µM), actives largely listed as inhibitors | actives 1.1% (n = 220,000) | AID 1688; further: nearly all actives have a fitted effect of over 60% in size
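Using laser scanning cytometry, GFP-positive aggregates were counted after lysis of PC12 cells induced with 100 nM tebufenozide to express HTT exon 1 Q103–GFP. Compounds were tested in titration.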
IMPase inh: cell-permeable inhibitors of inositol monophosphatase (IMPase); P97697; CHO-M1 cells, IP1 accumulation, HTRF TR-FRET ratio; inhibition (IP1 accumulation), % at 46.1 µM; 120,000 tested, under 10 active; active means well fitted curve in the direction sought with a large enough effect in the signal ratio, not every such curve was filed as active; inconclusive means small, poorly fitted or top-dose-only effect, or a change in a side signal; inactive means no such curve, though single readings can be large or run the other way; the % refers to the signal ratio;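 further: cells stimulated with carbachol in lithium chloride buffer; higher means more IMPase inhibition seen as more IP1 and lower FRET ratio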
Target sequence (P97697 whole entry, looked up): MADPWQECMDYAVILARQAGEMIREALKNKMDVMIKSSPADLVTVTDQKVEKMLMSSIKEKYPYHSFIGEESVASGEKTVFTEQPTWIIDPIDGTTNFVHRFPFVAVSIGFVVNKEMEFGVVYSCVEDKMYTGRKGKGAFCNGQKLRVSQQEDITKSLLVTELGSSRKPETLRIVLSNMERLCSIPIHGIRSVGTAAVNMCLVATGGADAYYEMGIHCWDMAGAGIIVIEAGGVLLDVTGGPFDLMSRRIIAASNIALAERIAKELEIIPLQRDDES
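The IP-One HTRF competitive assay in carbachol-stimulated CHO-M1 cells quantifies cellular IP1. Compounds spanned up to 46 uM final, and activity is expressed as AC50 from concentration-response fits of the ratio and donor data.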
HTT ATP protect: cytoprotection in Huntington HTT-Q103 PC12 cell model; actives 0.14% (n = 230,000); AID 1471; Potency, µM (titrated, usually from 56.4 µM), hits mostly activators; PC12 HTT-Q103 induced, cytoprotection, ATP luminescence, 40 h; further: nearly all actives have a fitted effect of over 45% in size
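Rat PC12, Q103 Htt exon1-GFP fusion, ecdysone promoter; tebufenozide inducer 100 nM final; compound titration; qHTS, 1500 cells/well; ATPlite luminescent read.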
IMPase Li cell: membrane-permeable IMPase blocker, potentiated with lithium; CHO-M1 cells, IP1 TR-FRET (IP-One), carbachol + lithium; Potency, µM (doses to about 59.4 µM), hits mostly inhibitors; actives 0.35% (n = 210,000);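 further: IP1 builds up when IMPase is blocked and the TR-FRET signal falls; nearly all actives have a fitted effect of over 50% in size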
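Lithium-sensitised IP1 accumulation assay; M1-expressing CHO cells treated 30 min at 37C with compound. Competitive antibody detection by time-resolved FRET followed a 10 min room-temperature lysis step.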
A number is an active result; i = inactive; ? = inconclusive; nt = not tested or not shown; [ ] = another dose, or the depositor's remark. Sampled rows, rich in hits. Any-hit rate of the full collection: about 9.4%. Unless noted, the call rests on the fitted dose curve; in most records, active means well fitted curve in the direction sought with a large enough effect; inconclusive means small, poorly fitted or top-dose-only effect, or another doubt; inactive means no such curve, though single readings can be large; an effect the other way counts as inactive or inconclusive.

SMILES	HPGD block	ALDH1A1 block	HttQ103 aggreg	IMPase inh	HTT ATP protect	IMPase Li cell
COc1ccc(Oc2ncc3nc(-c4cccc(C#N)c4)c(=O)n(Cc4cccc(OC)c4)c3n2)cc1	nt	i	nt	nt	i	i
COc1ccc(NC(=O)COC(=O)c2ccc(S(=O)(=O)N(C)c3ccccc3OC)cc2)c(OC)c1	nt	7.1µM	i	nt	i	i
O=C1C2C3C=CC(c4ccccc4)(C2C(=O)N1c1cccc(Cl)c1)C1C(=O)N(c2cccc(Cl)c2)C(=O)C31 (configuration not stated)	i	?	i	i	i[1.9 µM]	i
CC(=O)Nc1ccc(Nc2ccccc2)cc1	nt	nt	i[9.22 µM]	nt	i[10 µM]	nt
O=C(/C=C/c1ccco1)NC1CCCC1	nt	22.4µM	i	nt	i	i
CC(C)CO[C@H](c1ccc2c(c1)OCO2)[C@H](C)Br	i	i[13.5 µM]	nt	nt	i[10 µM]	i
CCOC(=O)N1CCN(C(=O)Nc2sc3nc4n(c(=O)c3c2C)CCC(C)CC4)CC1 (configuration not stated)	i	12.6µM	i	?	i	i
O=S(=O)(Cc1ccccc1)NCC1CCCN(Cc2cccc3nonc23)C1 (configuration not stated)	nt	10µM	i[9.22 µM]	nt	i[10 µM]	i
COc1ccc(C(=O)Cn2ccsc2=NC(C)=O)cc1	nt	i	i	nt	i	i
Cc1nc(Cl)cc(CS(=O)(=O)c2ccc(Cl)cc2)n1	nt	20µM	i	nt	i	i
CC1CCN(S(=O)(=O)N2CCC(C(=O)NC3CCCC3)CC2)CC1	nt	i	i	nt	i	i
CC1(C)[C@@H]2CC[C@]1(CC(=O)O)[C@H](Cl)C2	i	i[13.5 µM]	nt	nt	i[10 µM]	i
CC(/C=C\c1ccccc1)=C/C(=O)O	nt	nt	i[9.22 µM]	nt	i[10 µM]	nt
O=C(Cn1nc(-c2ccc(Cl)cc2)c2ccccc2c1=O)Nc1cccc(C(F)(F)F)c1	nt	nt	nt	i	nt	nt
CC(=O)N[C@@H](C(=O)O)C(C)(C)SN=O	i	i	nt	i	i	i
CCC(Sc1nnc2c3ccccc3n(CC)c2n1)C(=O)Nc1sc2c(c1C#N)CCCC2 (configuration not stated)	i	17.8µM	i	i	i	i
CNc1cc(-c2ccccc2C(F)(F)F)ncn1	nt	i	nt	nt	i	i
COc1ccc([N+](=O)[O-])cc1/C=N/NC(=O)CNC(=O)C(c1ccccc1)c1ccccc1	i	?	i	i	i[10 µM]	i
CC(=O)NC(Cc1ccc(C(C)C)cc1)C(=O)NC1CCN(C(=O)c2cccc(C)c2)CC1 (configuration not stated)	nt	25µM	i[9.22 µM]	nt	i[10 µM]	i
C(/C=C/c1ccco1)=N/N1CCN(c2ccccc2)CC1	i	?	i	i	i	i
O=C(CSc1n[nH]c(=O)[nH]c1=O)N1CCCCCC1	nt	nt	i[9.22 µM]	nt	i[10 µM]	nt
CCOC(=O)C1(CCCc2ccccc2)CCN(C(=O)CCC2=NNC(=O)CC2)CC1	nt	2µM	i[9.22 µM]	nt	i[10 µM]	i
CCOC(=O)/C(C#N)=C1/C=C(C)NC(c2ccccc2O)=N1	i	?	11µM	?	i[10 µM]	i
O=C(CSc1nc2ccccc2c(=O)n1-c1ccccc1)N/N=C/C=C/c1ccccc1[N+](=O)[O-]	nt	2.82µM	i	nt	i	i
Nc1ncnc2c1nc(Sc1ccc(Cl)cc1)n2[C@H]1O[C@@H]2COP(=O)(O)O[C@H]2[C@@H]1O	i	i	nt	nt	nt	i
SMILES	HPGD block	ALDH1A1 block	HttQ103 aggreg	IMPase inh	HTT ATP protect	IMPase Li cell
COc1ccc(CNC(=O)C(c2ccco2)N(Cc2ccccc2)C(=O)Cc2cccs2)cc1 (configuration not stated)	i	12.6µM	?	i	i[1.9 µM]	i
FC(F)(F)c1cccc(NC(=S)NNC(=S)NCc2ccccc2)c1	?	0.56µM	?	i	i	i
COc1c2c(cc3c1C(c1c(O)c4ccccc4oc1=O)N(C)CC3)OCO2 (configuration not stated)	?	?	nt	nt	i	i
CC1=CC(=O)C2=C(C)C[C@@H]3OC(=O)[C@@H](C)[C@H]3C=C12	i	i	nt	nt	i	i
O=c1nc2c(O)cccn2c2c1c(=O)[nH]c1ccccc12	?	20µM	i	i	i[10 µM]	i
COCCNc1nc(C)nc2c1nc(-c1ccccc1)n2CC1CCN(C)CC1	?	?	nt	nt	?	i
Cn1c2ccccc2c2c(C(=O)N3CCN(c4cccc(Cl)c4)CC3)cn(C3CCCCC3)c(=O)c21	nt	nt	nt	i	nt	nt
CC(C)C(=O)Nc1cccc(NC(=S)NC(=O)c2ccc(Cl)cc2)c1	i	10µM	i	i	i	i
COc1cccc(CN2CCN(Cc3cc(OC)c(OC)cc3[N+](=O)[O-])CC2)c1	i	25µM	i	i	i	i
C=C[C@@](C)(O)CC[C@H]1[C@]2(C)CCCC(C)(C)[C@H]2CC[C@]1(C)O	nt	nt	nt	nt	i	nt
CC(C)[C@H](NS(=O)(=O)c1cccc(Cl)c1)C(=O)OCC(=O)N1CCN(c2ccccc2)CC1	i	2.5µM	i	i	i[10 µM]	i
